Source: PubChem BioAssay (NCATS)
Inconclusive results are not listed. Unless noted, the call rests on the fitted dose curve; in most records, active means well fitted curve in either direction with a large enough effect (not every such curve was filed as active); inconclusive means small, poorly fitted or top-dose-only effect, or another doubt; inactive means flat fitted curve, though single readings scatter.

How the values were obtained:
[1] = AP1 Signaling Pathway (AID 357); conditions: ME-180 AP-1-bla reporter, EGF-induced, beta-lactamase ratio, 5 h; at 17.2 µM (top of the series) unless noted;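 further: ME-180 reporter cells stimulated with EGF at its EC50 level; on the % scale 0 is the no-effect control and ±100 the full control effect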
How it was run: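 Beta-lactamase reporter under AP-1 response element, ME-180 background. Stimulus: EC50 EGF. Compound exposure 5 h, 37 °C. Detection: CCF4, 2.5 h RT, 460/530 nm. Values: AC50 from titration.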

[2] = NFAT Signaling Pathway (AID 444); conditions: Jurkat NFAT-bla M1, carbachol, beta-lactamase ratio, 5 h; at 17.2 µM (top of the series) unless noted;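 further: carbachol stimulus at about its EC50 of 1 µM final; on the % scale 0 is the no-effect control and ±100 the full control effect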
How it was run: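 Jurkat cells with NFAT-driven β-lactamase reporter and co-expressed M1 receptor, stimulated with carbachol (final 1 uM, ~EC50), compound titration, 5 h at 37 °C. CCF4 loaded 1 h at RT; 460/530 nm ratio gave %activity and AC50.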

[3] = Stat Signaling Pathway (AID 446); conditions: ME-180 (cervical carcinoma) SIE beta-lactamase reporter, IL-6 stimulated, 5 h; at 17.2 µM (top of the series) unless noted;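 further: ME-180 cervical cancer cells given 40 pM IL-6 alongside compound; SIE-controlled beta-lactamase reporter measured as 460/530 nm FRET emission ratio; on the % scale 0 is the no-effect control and ±100 the full control effect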
How it was run: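 Normalization used AC90 stimulation (300 pM IL-6) and AC90 inhibition (125 nM pan-JAK inhibitor at 40 pM IL-6). The underlying signal is SIE-driven beta-lactamase in ME-180 cells after 5 h IL-6 exposure with compound.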

[4] = biological target: Glucocorticoid receptor (Homo sapiens) (UniProt P04150); assay: GR-GFP Redistribution (AID 450;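 active means compounds whose dose series gives a full or clear partial fitted curve of increased nuclear translocation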; further: potency means the concentration at half of the fitted maximal effect); conditions: U2OS GR-GFP nuclear translocation, laser cytometry, 2 h; series mostly up to 20.6 µM
Chain of Glucocorticoid receptor (Homo sapiens) (P04150 whole entry, looked up): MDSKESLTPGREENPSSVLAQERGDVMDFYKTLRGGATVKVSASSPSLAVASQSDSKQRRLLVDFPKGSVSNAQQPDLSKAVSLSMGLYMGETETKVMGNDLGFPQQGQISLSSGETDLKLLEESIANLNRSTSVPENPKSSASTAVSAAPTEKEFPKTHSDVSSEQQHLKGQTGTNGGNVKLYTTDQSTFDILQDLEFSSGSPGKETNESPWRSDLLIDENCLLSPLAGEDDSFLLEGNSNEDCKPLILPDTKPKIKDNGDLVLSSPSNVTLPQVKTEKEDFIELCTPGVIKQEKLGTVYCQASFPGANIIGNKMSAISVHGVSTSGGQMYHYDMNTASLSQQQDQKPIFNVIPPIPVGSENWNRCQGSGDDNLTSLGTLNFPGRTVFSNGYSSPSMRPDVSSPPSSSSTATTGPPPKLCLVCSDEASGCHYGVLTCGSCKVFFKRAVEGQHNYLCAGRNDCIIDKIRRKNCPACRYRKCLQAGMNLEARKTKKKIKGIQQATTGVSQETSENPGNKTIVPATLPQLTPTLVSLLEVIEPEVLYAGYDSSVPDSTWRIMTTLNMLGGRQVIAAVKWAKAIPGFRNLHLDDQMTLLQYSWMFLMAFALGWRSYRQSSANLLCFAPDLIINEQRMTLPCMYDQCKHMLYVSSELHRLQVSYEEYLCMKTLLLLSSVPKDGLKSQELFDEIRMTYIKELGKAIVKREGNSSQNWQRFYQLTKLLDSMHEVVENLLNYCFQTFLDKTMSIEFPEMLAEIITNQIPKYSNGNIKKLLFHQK

CCOC(=O)c1ccc(N2CC(O)=C(c3nc4ccccc4c(=O)[nH]3)C2=N)cc1
inactive: activity change, negative = inhibition [1] -27.9% | activity change, negative = inhibition [2] -8.54% | activity, negative = inhibition [3] -21.7% | Potency [4] > 20.6 µM

O=C(O)CC1SC(=Nc2cccc(C(F)(F)F)c2)NC1=O (configuration not stated)
inactive: activity change, negative = inhibition [1] 7.22% | activity change, negative = inhibition [2] 9.67% | activity, negative = inhibition [3] -0.717% | Potency [4] > 20.6 µM

Cc1cc(N2C(=O)C(=O)/C(=C(/O)c3ccc(F)cc3)C2c2cccc(Br)c2)no1 (configuration not stated)
inactive: activity change, negative = inhibition [1] -7.98% | activity change, negative = inhibition [2] 2.37% | activity, negative = inhibition [3] -29.1% | Potency [4] > 20.6 µM

C=CCNc1nc(N2CCOCC2)c(C#N)c2c1CN(C)CC2
inactive: activity change, negative = inhibition [1] 4.63% | activity change, negative = inhibition [2] -4.25% | activity, negative = inhibition [3] 2.07% | Potency [4] > 20.6 µM

Cc1ccc(NC(=O)CSc2nnc(-c3ccco3)c(-c3ccco3)n2)cc1
inactive: activity change, negative = inhibition [1] 0.107% | activity change, negative = inhibition [2] -24.9% | activity, negative = inhibition [3] -23.9% | Potency [4] > 20.6 µM

CCOc1cccc(-c2nnc3sc(COc4ccccc4)nn23)c1
inactive: activity change, negative = inhibition [1] -3.24% | activity change, negative = inhibition [2] 9.41% | activity, negative = inhibition [3] -10.6% | Potency [4] > 20.6 µM

Cc1ccc2[nH]c3c(NCCN4CCOCC4)ncnc3c2c1
inactive: activity change, negative = inhibition [1] -6.77% | activity change, negative = inhibition [2] 7.47% | activity, negative = inhibition [3] 0.396% | Potency [4] > 20.6 µM

CCC(=O)NC1(C(F)(F)F)C(=O)Nc2c1c(=O)[nH]c(=O)n2Cc1ccco1 (configuration not stated)
inactive: activity change, negative = inhibition [1] 6.62% | activity change, negative = inhibition [2] 18.9% | activity, negative = inhibition [3] -0.859% | Potency [4] > 20.6 µM

CCCc1cc(NCCN2CCOCC2)n2c(nc3ccccc32)c1C#N
inactive: activity change, negative = inhibition [1] -11.4% | activity change, negative = inhibition [2] 9.42% | activity, negative = inhibition [3] -2.52% | Potency [4] > 20.6 µM

Cc1cc(O)ccc1-c1cnc2ccccc2n1
inactive: activity change, negative = inhibition [1] 5.77% | activity change, negative = inhibition [2] -5.17% | activity, negative = inhibition [3] 21.5% | Potency [4] > 20.6 µM

Cc1cccn2c(=O)c3cc(C(=O)NCc4cccnc4)c(=N)n(C)c3nc12
inactive: activity change, negative = inhibition [1] 0.507% | activity change, negative = inhibition [2] 5.48% | activity, negative = inhibition [3] 10% | Potency [4] > 20.6 µM

CCC1SC(N)=NC1=O (configuration not stated)
inactive: activity change, negative = inhibition [1] 2.7% | activity change, negative = inhibition [2] -3.13% | activity, negative = inhibition [3] -1.83% | Potency [4] > 20.6 µM

CCN(CC)CCCN1C(=O)C(=O)/C(=C(/O)c2ccc(OC)cc2)C1c1ccco1 (configuration not stated)
inactive: activity change, negative = inhibition [1] 9.88% | activity change, negative = inhibition [2] -12.1% | activity, negative = inhibition [3] 10.8% | Potency [4] > 20.6 µM

C/C(=N\O)c1c(C)c2ccccc2n1C
inactive: activity change, negative = inhibition [1] 2.06% | activity change, negative = inhibition [2] -14.1% | activity, negative = inhibition [3] 4.84% | Potency [4] > 20.6 µM

C=CCNc1nc(-c2cccc(OC)c2O)nc2ccccc12
inactive: activity change, negative = inhibition [1] 20.2% | activity change, negative = inhibition [2] 4.81% | activity, negative = inhibition [3] -11.9% | Potency [4] > 20.6 µM

O=C(Cc1ccc(Cl)cc1)Nc1cccc(-c2nnc(-c3ccco3)o2)c1
inactive: activity change, negative = inhibition [1] -5.69% | activity change, negative = inhibition [2] 11.3% | activity, negative = inhibition [3] -1.67% | Potency [4] > 20.6 µM

CC(C)C(C(=O)Nc1ncn[nH]1)N1C(=O)c2ccccc2C1=O (configuration not stated)
inactive: activity change, negative = inhibition [1] 21.4% | activity change, negative = inhibition [2] -9.04% | activity, negative = inhibition [3] -1.14% | Potency [4] > 20.6 µM

CN=c1sc2ccccc2n1CC(O)COCc1ccco1 (configuration not stated)
inactive: activity change, negative = inhibition [1] -8.62% | activity change, negative = inhibition [2] 1.06% | activity, negative = inhibition [3] -2.56% | Potency [4] > 20.6 µM
